# According to ChEMBL document CHEMBL3988442, “University of Dundee, Small-Polar-MMV Screening Library” (2021):
# Among all 66,000 compounds or so, about 960 (1.5%) showed an effect of 50% or more. Shown is part of a subset that was picked to be rich in strong results.
# System: Trypanosoma brucei
# Assay: Trypanosoma brucei 72 hour study
# Assay type: functional, organism-based
# Set-up: scale not given: in the data most compounds retested in dose-response had high values
structure (smiles),measurement,setting,value
O=S(=O)(C1CC1)N1Cc2nccn2CC(Cn2cncn2)C1 (centres undefined),Percent Effect,"30.3 µM, […]",-41.46%
CC1c2ncc(CN3CCN(C)CC3)n2CCN1Cc1ccc(F)cc1.O=C(O)C(F)(F)F.O=C(O)C(F)(F)F.O=C(O)C(F)(F)F (centres undefined),Percent Effect,"30.3 µM, […]",-44.2%
CN(Cc1ccco1)[C@@H]1CN(C(=O)c2cnccn2)C[C@@H]2CCCO[C@@H]21.O=C(O)C(F)(F)F,Percent Effect,"30 µM, 30.03 µM",-17.24%
COc1cc(N2CCC3(CCN(Cc4csc(C)n4)C3=O)C2)ncn1.O=C(O)C(F)(F)F (centres undefined),Percent Effect,"30.3 µM, […]",-84.03%
COCC1COCCC12CCN(S(=O)(=O)c1cccnc1)CC2.O=C(O)C(F)(F)F (centres undefined),Percent Effect,"30.3 µM, […]",-13.71%
O=C(COc1ccc2c(c1)CCC2)NS(=O)(=O)c1cccnc1,Percent Effect,10 µM,-70.49%
Cc1ccc(N2CC[C@@H]3[C@@H]2CCN3C(=O)Cc2ccccc2)nn1.O=C(O)C(F)(F)F,Percent Effect,"30.3 µM, […]",-46.46%
O=C(c1cccc(Cn2ccnc2)c1)N1CCCC(n2cccn2)C1 (centres undefined),Percent Effect,"30.3 µM, […]",2.699%
Cc1ccc(OCc2nc(CNCC3CN(C)CCO3)cs2)cc1 (centres undefined),Percent Effect,10 µM,77.03%
Cc1nc(COc2ccc(CNCC3CN(C)CCO3)cc2)cs1 (centres undefined),Percent Effect,"30.3 µM, […]",-2.349%
CCN1CCOC(CNCc2ccc(OCc3ccccn3)cc2)C1 (centres undefined),Percent Effect,10 µM,-32.81%
CN1CCOC(CNCc2ccc(OCc3ccccn3)cc2)C1 (centres undefined),Percent Effect,"30.3 µM, […]",56.06%
same,Percent Effect,"10 mM, 10 mM as filed; unlikely as a test dose",-23.3%
Cc1nc(CNCC2CN(C)CCO2)cs1 (centres undefined),Percent Effect,"30.3 µM, […]",3.844%
CN1CCOC(CNCc2cccc(OCc3ccccn3)c2)C1 (centres undefined),Percent Effect,"30 µM, 30.03 µM",-14.98%
Cc1ccc(S(=O)(=O)NCC(C)(C)N)c(F)c1.Cl,Percent Effect,"30 µM, 30.03 µM",-16.31%
Cc1cc(Oc2ccccc2F)nc(C2CCCCN2)n1.Cl.Cl (centres undefined),Percent Effect,"30.3 µM, […]",-25.86%
Cc1nn(C)c(N(C)C)c1CNC1CCc2c(Cl)cccc21.Cl (centres undefined),Percent Effect,"30.3 µM, […]",17.67%
CN(Cc1cn2c(n1)CN(C(=O)CC1CC1)CC2)Cc1ccco1.O=C(O)C(F)(F)F,Percent Effect,"30 µM, 30.03 µM",13.03%
CC(C)CN1CCCC1c1ccc(C(=O)Nc2cccnc2)s1 (centres undefined),Percent Effect,"30.3 µM, […]",100.5%
CC(C)CN1CCCC1c1ccc(C(=O)Nc2cn(C)nn2)s1 (centres undefined),Percent Effect,"30.3 µM, […]",0.1891%
CC(C)CN1CCCC1c1ccc(C(=O)Nc2ccc3[nH]nnc3c2)s1 (centres undefined),Percent Effect,"30.3 µM, […]",85.03%
CCc1nnc(NC(=O)c2ccc(C3CCCN3CC(C)C)s2)s1 (centres undefined),Percent Effect,"30.3 µM, […]",-0.9926%
CC(C)CN1CCCC1c1ccc(C(=O)Nc2cc[nH]n2)s1 (centres undefined),Percent Effect,"30.3 µM, […]",23.5%
Cc1cnc(NC(=O)c2ccc(C3CCCN3CC(C)C)s2)s1 (centres undefined),Percent Effect,"30.3 µM, […]",0.4974%
COCCN(C)C[C@@H]1CN(C(=O)c2ccc3c(c2)OCO3)C[C@@H]1CO,Percent Effect,"30 µM, 30.03 µM",-13.62%
CC(C)Cc1nc(OCC(N)=O)c(C#N)c2c1CCCC2,Percent Effect,"30 µM, 30.03 µM",-29.84%
CCS(=O)(=O)N1CCN(Cc2ccncc2)c2nc(C)ccc2C1.O=C(O)C(F)(F)F.O=C(O)C(F)(F)F,Percent Effect,"30 µM, 30.03 µM",13.64%
COc1cccc2c1OCC(C(=O)NCCc1nc3c(s1)CCC3)C2 (centres undefined),Percent Effect,"30 µM, 30.03 µM",-23.46%
COc1cccc2c1OCC(C(=O)NCc1nc3c(s1)CCCC3)C2 (centres undefined),Percent Effect,"30 µM, 30.03 µM",60.51%
COc1ccc2c(c1)OCC(C(=O)NCc1nc3c(s1)CCCC3)C2 (centres undefined),Percent Effect,"30 µM, 30.03 µM",-46.37%
Cc1ccc2c(c1)C(NC(=O)N(C)C)CC21CCN(C(C)C)CC1.O=C(O)C(F)(F)F (centres undefined),Percent Effect,"30.3 µM, […]",-8.347%
COCCN1CCC2(CC1)CC(NC(=O)C(C)C)c1ccccc1O2.O=C(O)C(F)(F)F (centres undefined),Percent Effect,"30.3 µM, […]",3.771%
CC(NCc1ccc(OCC(N)=O)cc1)c1ccc2c(c1)CCCC2 (centres undefined),Percent Effect,"30.3 µM, […]",58.39%
CC(NCc1ccc(OCC(N)=O)cc1)c1ccc(Cl)cc1.Cl (centres undefined),Percent Effect,"30.3 µM, […]",-11.6%
CC(NCc1ccc(OCC(N)=O)cc1)c1ccc(Cl)c(Cl)c1.Cl (centres undefined),Percent Effect,"30.3 µM, […]",16.7%
O=C(O)C(F)(F)F.O=C(O)C(F)(F)F.O=C(O)C(F)(F)F.c1ccc(CN2CCc3nnc(COc4ccccn4)n3CC2)nc1,Percent Effect,"30 µM, 30.03 µM",1.272%
Cc1ccc(CN2CCn3c(C(=O)N(C)C)cnc3C2)s1.O=C(O)C(F)(F)F,Percent Effect,"30 µM, 30.03 µM",-2.366%
CCCn1c(C)c(CC(=O)NC)c2c1CC(C)(C)CC2=O,Percent Effect,"30 µM, 30.03 µM",24.04%
CCCn1c(C)c(CC(=O)NC(C)CO)c2c1CC(C)(C)CC2=O (centres undefined),Percent Effect,"30 µM, 30.03 µM",-12.97%
CCCn1c(C)c(CC(=O)N[C@H](C)C(=O)OC)c2c1CC(C)(C)CC2=O,Percent Effect,"30 µM, 30.03 µM",85.29%
Nc1cc(N2CCOCC(Cc3ccc4[nH]ccc4c3)C2)ncn1 (centres undefined),Percent Effect,"30.3 µM, […]",67.68%
c1cc(N2CCOCC(Cc3ccc4[nH]ccc4c3)C2)ncn1 (centres undefined),Percent Effect,"30.3 µM, […]",-4.218%
Cc1cc(N2CCOCC(Cc3ccc4[nH]ccc4c3)C2)ncn1 (centres undefined),Percent Effect,"30.3 µM, […]",12.74%
O=C(CC1CC2(CCN(CC3CC3)CC2)Oc2ccccc21)NC1CC1.O=C(O)C(F)(F)F (centres undefined),Percent Effect,"30.3 µM, […]",11.6%
CCC[C@H]1CN(S(=O)(=O)N(C)Cc2ccccc2)C[C@@H]1N,Percent Effect,"30 µM, 30.03 µM",8.364%
CCOCc1ccccc1NC(=O)NC1CCN(CC(F)(F)F)C1 (centres undefined),Percent Effect,"30.3 µM, […]",8.993%
CCOCc1ccccc1NC(=O)NC1CCN(c2ccccc2)C1 (centres undefined),Percent Effect,"30.3 µM, […]",12.17%
CCOCc1ccccc1NC(=O)NC1CCN(C2CCCC2)C1 (centres undefined),Percent Effect,"30.3 µM, […]",99.06%
